# High-throughput results deposited in PubChem BioAssay by National Center for Advancing Translational Sciences (NCATS).
# VDR inhibitor: Inhibitors of the vitamin D receptor (VDR): qHTS; VDR-SRC2-3 peptide fluorescence polarization, 2 h; Potency, µM, without a hit: max response, negative = inhibition, actives largely listed as inhibitors; 0.93% of 400,000 active
# Target sequence (P11473 whole entry, looked up): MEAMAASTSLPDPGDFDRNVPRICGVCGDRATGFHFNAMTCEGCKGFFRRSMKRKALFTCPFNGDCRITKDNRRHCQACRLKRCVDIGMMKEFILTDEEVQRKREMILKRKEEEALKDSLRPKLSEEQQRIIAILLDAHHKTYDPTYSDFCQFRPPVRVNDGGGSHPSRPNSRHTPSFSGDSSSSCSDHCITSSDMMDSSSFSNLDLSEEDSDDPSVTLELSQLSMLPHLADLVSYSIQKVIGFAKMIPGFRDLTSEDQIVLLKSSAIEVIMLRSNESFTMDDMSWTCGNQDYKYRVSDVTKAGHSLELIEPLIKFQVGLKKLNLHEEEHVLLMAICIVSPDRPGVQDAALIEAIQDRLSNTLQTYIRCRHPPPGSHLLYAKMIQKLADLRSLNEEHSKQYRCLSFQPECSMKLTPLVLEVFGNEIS
#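 Reagent solutions, kept cold and dark, are dispensed first; compounds are then pinned in at 23 nl, plates briefly spun, and incubated 2 h at ambient temperature. Inhibition of VDR–SRC2-3 peptide binding is read by fluorescence polarization.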
# PLK1 PBD inh: qHTS for Inhibitors of PLK1-PDB (polo-like kinase 1 - polo-box domain): Primary Screen; Serine/threonine-protein kinase PLK1 (Homo sapiens), P53350; Plk1 PBD binding of FITC phosphopeptide, fluorescence polarization; 2.8% of 360,000 active; Potency, µM, inactives show max response, negative = inhibition, hits mostly inhibitors; also: series mostly up to about 57 µM; nearly all actives have a fitted effect of over 65% in size
# ALOX12 inh: Primary qHTS assay for inhibitors of human arachidonate 12S-lipoxygenase (ALOX12): Round 2; Polyunsaturated fatty acid lipoxygenase ALOX12 (Homo sapiens), P18054; purified 12hLO, xylenol orange hydroperoxide absorbance; Potency, µM (top dose mostly 108 µM), for the others: at the top dose activity change, negative = inhibition, hits mostly inhibitors; 1.1% of 580,000 active; AID 1671190, 2021
#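 Purified human 12hLO at 150 nM in 25 mM Hepes, 0.01% Triton X-100, pH 7.0, preincubated 15 min at room temperature with compound. Reaction started with 40 uM arachidonic acid, 30 min at room temperature. Hydroperoxide measured by Fe-xylenol orange, 573/405 nm absorbance ratio.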
# Sfp PPTase inh: qHTS Assay for Inhibitors of Bacillus subtilis Sfp phosphopantetheinyl transferase (PPTase) | 4'-phosphopantetheinyl transferase ffp (Bacillus subtilis), Q9F4F7 | Biochemical Sfp PPTase activity, qHTS | Potency, µM, without a hit: largest response in the series, negative = inhibition, most hits filed as inhibitors | 3.5% of 310,000 active | AID 1490, 2009;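 also: the enzyme is Sfp with the accession as filed and its product quenches rhodamine fluorescence; 0% = enzyme reaction without inhibitor and -100% = no enzyme wells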
#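 After 15 min at room temperature with compound, 15 nM Sfp received 5 uM rhodamine-CoA plus 12.5 uM BHQ-2-ybbR (50 mM Hepes pH 7.6, 10 mM MgCl2). Rate came from the fluorescence difference over 30 min, ex 525/em 598 nm.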
# Numbers without * were called inactive; ? = inconclusive; . = no result shown; ! = a repeat was not active. Most compounds without a hit are left out; they make up all but 4.2% or so of the library. Calls follow the shape of the dose curve; as a rule, active = well fitted curve in the direction sought with a large enough effect; inconclusive = small, poorly fitted or top-dose-only effect, or another doubt; inactive = no such curve, though single readings can be large; an effect the other way counts as inactive or inconclusive. Unless noted, % is scaled to controls: 0 for no effect and ±100 for the full control effect; potency is read from the fitted curve at half-maximal effect.
SMILES,VDR inhibitor,PLK1 PBD inh,ALOX12 inh,Sfp PPTase inh
COc1ccc(NC(=O)c2cc3ccccc3cc2OC)cc1,?,29.9µM*,0.0%,13.6%
CC(C)COc1ccc(C(=O)Nc2cccc(-c3nc4ccccc4[nH]3)c2)cc1,-8.3%,.,-15.8%,.
CCCC(=O)N1CCCC(c2nc(-c3cccs3)no2)C1 (configuration not stated),-1.8%,29.9µM*,41.8%,16.8%
CC(Oc1ccccc1)C(=O)N1CCC2(CC1)Oc1ccc(F)cc1C(=O)C21CC(c2ccc(Cl)cc2)=NO1 (configuration not stated),-11.5%,1.8%,-7.6%,.
CC(C)c1ccc2nc3sc(C(=O)N4CCc5ccccc5C4)c(N)c3cc2c1,-13.7%,-14.1%,?,-30.0%
O=C(COC(=O)CCc1nc2ccccc2c(=O)[nH]1)Nc1ccccc1OC(F)F,-1.7%,-14.3%,-7.6%,.
COc1ccc(NC(=S)NNC(=O)CNc2ccc(Cl)cc2)cc1,-15.6%,26.7µM*,?,79.4µM*
COc1ccc(CSc2ccc(S(=O)(=O)N3CCCCC3)cn2)cc1F,-5.5%,-5.1%,151.9%,.
COc1ccc(CCNC(=O)CSc2nc(C)cc(C)n2)cc1OC,5.3%,3.5%,3.5%,8.5%
c1ccc(C(c2nnnn2C2CCCCC2)N2CCc3ccccc3C2)nc1 (configuration not stated),3.6%,-19.0%,.,79.4µM*
Cc1c(C(=O)OCCOc2ccccc2)sc(=S)n1C,.,.,5.0%,.
Cc1nc(NC(=O)c2ccccc2)sc1C,2.7%,-5.3%,-1.4%,25.1%
Cc1cccc(C)c1NC(=S)NC(=O)c1cccc(Cl)c1,.,3.8%,31.6µM*,.
Cc1cc2cc(CNC(=S)Nc3ccc(OC(F)F)cc3)ccc2n1C,14.4%,-9.8%,35.5µM*,?
Cc1cccc(-n2c(Cc3cc(=O)[nH]c(=O)[nH]3)nnc2SCC(=O)c2ccc(Cl)cc2)c1,.,.,-6.8%,.
CCOC(=O)c1cnc2c(Cl)cc(Cl)cc2c1NCCOCCO,-0.3%,0.6%,-7.8%,-12.2%
CCOC(=O)c1sc(NC(=O)C2CCCO2)c(C(=O)OCC)c1C (configuration not stated),.,.,2.0%,11.5%
CN(C)C(=O)c1ccc(NC(=O)COC(=O)c2cc(S(=O)(=O)N(C)C)ccc2N2CCCC2)cc1,-11.5%,-7.1%,-19.7%,.
CCOC(=O)c1ccc(N2C(=O)c3cccc4c(C(=O)O)ccc(c34)C2=O)cc1,4.0%,-0.1%,15.8µM*,-9.4%
CCOC(=O)c1cc(-c2ccccc2C)n(CC2CC(c3ccc(OC)cc3)=NO2)n1 (configuration not stated),-0.3%,-1.4%,2.9%,.
COc1ccc(S(=O)(=O)N2c3ccccc3OCC2CC(=O)O)cc1 (configuration not stated),?,21.2µM*,60.3%,16.7%
COc1ccc(C(=O)NC2(C(F)(F)F)NC(=O)N(CCCc3ccccc3)C2=O)cc1OC (configuration not stated),-8.8%,26.7µM*,-9.5%,3.8%
CCc1ccc(Nc2n[n+](-c3ccccc3)c(/C=C/c3ccccc3)s2)cc1,.,.,.,50.1µM*
COc1ccc(Nc2cc(C(=O)NCCCN(C)Cc3ccccc3)c3ccccc3n2)cc1,5.9%,.,?,.
COc1cccc(-n2nnc3c(=O)n(Cc4ccc(C)cc4)cnc32)c1,-6.4%,-8.8%,-12.3%,7.0%
SMILES,VDR inhibitor,PLK1 PBD inh,ALOX12 inh,Sfp PPTase inh
O=C(NC1C(=O)NNC1c1ccccc1)c1ccccc1 (configuration not stated),-3.7%,-21.4%,?,10.8%
Cc1ccn2c(NCc3ccccc3)c(-c3cccs3)nc2c1,1.5%,-7.3%,?,-20.8%
CC1CCN(c2ccc3c(c2)S(=O)(=O)c2cccc(C(=O)NCc4ccc(F)cc4)c2C3=O)CC1,-13.6%,84.4µM*,-7.8%,.
O=C(CSc1oc(-c2cccs2)nc1S(=O)(=O)c1ccccc1)NC1CCCCC1,2.2%,-18.1%,?,39.8µM*
Cc1cccc(OCC(=O)NNC(=O)c2ccc([N+](=O)[O-])cc2)c1,2.1%,5.2%,-3.1%,-4.6%
Cc1nc2scc(C)n2c(=O)c1S(=O)(=O)NCCc1ccccc1,?,11.9µM*,8.0%,20.7%
CCc1c(C)c(C#N)c2[nH]c3ccccc3n2c1=S,?,13.4µM*,?,79.4µM*
Cc1cc(C)nc(SCC(=O)Oc2ccc3oc(=O)cc(C)c3c2)n1,-8.8%,26.7µM*,0.0%,5.5%
CCOC(=O)CSc1n[nH]c(-c2ccco2)n1,-26.5%,29.9µM*,83.7%,4.5%
COc1cc(Cl)c(NS(=O)(=O)c2c(C(=O)N3CCCC3)c(C)n(C)c2C)c(OC)c1,-16.8%,26.7µM*,1.6%,22.6%
O=C(NCc1cc(C(F)(F)F)ccc1Cl)c1cccc2c1C(=O)c1ccc(N3CCC(Cc4ccccc4)CC3)cc1S2(=O)=O,-7.9%,23.8µM*,.,.
CCSc1n[nH]c2nc3c(c(=O)n12)C1(CCCCC1)Cc1ccccc1-3,?,13.4µM*,3.6%,-26.4%
CCOC(=O)NC1(Nc2ccc(C)cc2)Oc2ccccc2O1,-11.7%,-0.3%,?,35.5µM*
Cc1ccc(-c2cc(Nc3cccc(C)c3)nc(C)n2)cc1,.,.,50.1µM*,.
CCCc1noc(-c2ccn3c(CNC(=O)Cc4cccc(OC)c4)nnc3c2)n1,.,.,44.7µM*,.
O=C(NCc1ccccc1)C12CN(Cc3ccccc3)CC1C(c1cccc([N+](=O)[O-])c1)=NO2 (configuration not stated),-8.8%,1.1%,-0.8%,0.9%
COc1ccccc1N=Cc1nc(-c2ccccc2)oc1OC(C)=O,?,?,5.8%,-9.7%
CCN1CCN(S(=O)(=O)c2ccc(OC)c(Br)c2)CC1,-15.5%,?,?,-2.0%
CC(=O)Nc1ccc(NC2=C/C(=N/S(=O)(=O)c3cccs3)c3ccccc3C2=O)cc1,-11.1%,-9.7%,-37.1%,-6.5%
S=C(Nc1cccc(Cl)c1)Nc1ccccc1Oc1ccccc1,1.6%,-7.3%,?,9.3%
O=[N+]([O-])c1cc(-c2ccccc2)cc([N+](=O)[O-])c1O,-15.4%,?,?,.
O=C(CNC(=O)C12CC3CC(CC(C3)C1)C2)N/N=C\c1ccco1,-13.7%,-3.8%,?,14.6%
COc1ccc(S(=O)(=O)N2CCN(Cc3cc(OC)c(OC)c(OC)c3)CC2)cc1,-13.5%,-2.3%,0.708µM*,-28.2%
C/C(=N\NC(=O)c1c(Cl)c(C)nn1C)c1cccc(NC(=O)C2CCCC2)c1,-0.8%,12.4%,13.8%,8.1%
CCCCNC(=O)Nc1ncn[nH]1,-23.4%,-2.6%,1.1%,6.3%
SMILES,VDR inhibitor,PLK1 PBD inh,ALOX12 inh,Sfp PPTase inh
CCN(CC)CCCNC(=O)CNC(=S)N(CCCN1CCOCC1)Cc1cccs1,-3.4%,18.9µM*,4.3%,9.9%
FC(F)(F)c1cc(NC(=S)NC(c2ccccc2)c2ccccc2)cc(C(F)(F)F)c1,-21.3%,.,.,28.9%
CC(C)(C)c1cc(NCc2ccccn2)n2ncc(-c3ccc(Cl)cc3)c2n1,?,-2.0%,162.3%,11.5%
Cc1csc(NC(=O)CSc2sc3c(O)cc(=O)[nH]c3c2C#N)n1,18.7%,?,?,?
C/C(=N\NC(=S)NCCc1ccccc1)c1ccc(C)cc1,-1.3%,-5.9%,39.8µM*,-6.4%
COC(=O)c1sc(=S)n(-c2ccc(Br)cc2)c1N,.,.,11.2µM*,.
FC(F)(F)Oc1ccc(NC(=S)NCCCN2CCOCC2)cc1,-7.4%,11.9µM*,?,56.2µM*
Cc1ccc([N+](=O)[O-])cc1S(=O)(=O)NCCc1c(C)[nH]c2c(C)cccc12,-7.6%,-7.6%,9.2%,-11.5%
